Sampled rows, rich in hits. Any-hit rate of the full collection: about 2.5%.
Apoferritin bind = qHTS Assay for Identification of Novel General Anesthetics; Ferritin light chain (Equus caballus), P02791; apoferritin/1-aminoanthracene competitive binding, fluorescence; Potency, µM (doses to about 77.5 µM), inactives show at the top dose activity change, negative = displacement, usual class: inhibitors; 350,000 tested, 0.074% active; AID 485281, 2010; further: potency means the concentration at half of the fitted maximal effect; on the % scale 0 is the no-effect control and ±100 the full control effect; nearly all actives have a fitted effect of over 20% in size
Target sequence (P02791 2-175 limits assumed): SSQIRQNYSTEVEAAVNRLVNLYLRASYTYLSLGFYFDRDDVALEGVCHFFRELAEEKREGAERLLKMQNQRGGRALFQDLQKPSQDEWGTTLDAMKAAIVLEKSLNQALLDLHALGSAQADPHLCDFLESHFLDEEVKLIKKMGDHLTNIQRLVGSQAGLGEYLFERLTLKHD
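Horse-spleen apoferritin (10 uM) was mixed with 50% saturated 1-aminoanthracene in PBS, exposed to compounds for 10 min at room temperature, and read for fluorescence (ex 380 nm, em 535 nm). Competitive displacement was fitted with a four-parameter Hill equation.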
TrxR1 inh = qHTS Assay for Inhibitors of Mammalian Selenoprotein Thioredoxin Reductase 1 (TrxR1): qHTS; Thioredoxin reductase 1, cytoplasmic (Rattus norvegicus), O89049; 390,000 tested, 1% active; Potency, µM (series often up to 114 µM), without a hit: at the highest dose activity change, negative = inhibition, usual class: inhibitors; recombinant rTrxR1, NADPH fluorescence consumption, selenite substrate; further: potency means the concentration at half of the fitted maximal effect; on the % scale 0 is the no-effect control and ±100 the full control effect; nearly all actives have a fitted effect of over 65% in size
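Rat TrxR1 (90 nM in the dispensed reagent) was pre-reduced with 400 uM NADPH for 5 min at room temperature, then incubated with compound for 15 min. After 400 uM selenite was added, NADPH fluorescence (Ex 340/Em 450 nm) was followed for 8 min.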
ClpP mod = qHTS Assay for Activators of ClpP; ATP-dependent Clp protease proteolytic subunit (Bacillus subtilis (strain 168)), P80244; purified B. subtilis ClpP, FRET peptide cleavage, 20 min; Potency, µM (top dose mostly 57.5 µM), without a hit: at the top dose activity change, negative = active; 340,000 tested, 1.9% active; active means well fitted falling curve with a large enough effect; inconclusive means small, poorly fitted or top-dose-only effect; inactive means no such curve, though single readings can be large or run the other way; further: potency means the concentration at half of the fitted maximal effect; the source files actives as falling curves though it sought activators and does not explain the sign; nearly all actives have a fitted effect of over 65% in size
Target sequence (P80244 whole entry, looked up): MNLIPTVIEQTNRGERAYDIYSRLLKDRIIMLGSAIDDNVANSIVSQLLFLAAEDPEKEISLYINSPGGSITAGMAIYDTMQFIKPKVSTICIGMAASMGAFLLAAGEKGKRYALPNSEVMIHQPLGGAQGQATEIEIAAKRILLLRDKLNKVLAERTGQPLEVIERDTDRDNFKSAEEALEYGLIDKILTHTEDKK
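ClpP 10 microg/mL final, pH 8 Tris/KCl buffer with BSA, glycerol, Tween-20; compound pinned in; FRET-FV substrate; RT 20 min; Ex320/Em430; ΔFRET vs ADEP 5.8 microM, DMSO, no enzyme.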
miR-21 reporter = qHTS Assay for Modulators of miRNAs and/orActivators of miR-21 | AID 2288, 2010 | HeLa miR-21 FLuc reporter, luciferase, 48 h | Potency, µM (doses to about 38.3 µM), without a hit: top-dose activity change, positive = activation, usual class: activators | 340,000 tested, under 10 active;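 further: % of control where 0% means no effect; miR-21 action dims this reporter so a rising signal means less miR-21 action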
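HeLa miR-21-FLuc reporter line, endogenous miR-21; 2000 cells/well in DMEM/10% FBS; compound titration up to ~40uM final, 48 h, 37 degree Celsius; luciferase detection reagent, 15 min lysis, CCD luminescence.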
TrxR1 substrate = qHTS Assay for Substrates of Mammalian Selenoprotein Thioredoxin Reductase 1 (TrxR1): qHTS. Thioredoxin reductase 1, cytoplasmic (Rattus norvegicus), O89049. purified TrxR1 substrate turnover, NADPH consumption readout. Potency, µM (doses to about 114 µM), inactives show at the highest dose activity change, negative = substrate turnover. 390,000 tested, 0.01% active. AID 588456, 2011; further: potency means the concentration at half of the fitted maximal effect; on the % scale 0 is the no-effect control and ±100 the full control effect; nearly all actives have a fitted effect of over 50% in size
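Rat TrxR1, dispensed at 90 nM, was prereduced with 400 uM NADPH (final) for 5 min at ~22 deg C, then incubated with compound 15 min before 400 uM selenite. A first-read NADPH fluorescence drop versus no-compound background flagged substrates.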
* hit, by the source's call; ? = inconclusive; · = no result shown; [ ] = another dose, or the depositor's remark. Unless noted, the call rests on the fitted dose curve; in most records, active means well fitted curve in the direction sought with a large enough effect; inconclusive means small, poorly fitted or top-dose-only effect, or another doubt; inactive means no such curve, though single readings can be large; an effect the other way counts as inactive or inconclusive.

SMILES	Apoferritin bind	TrxR1 inh	ClpP mod	miR-21 reporter	TrxR1 substrate
CN(C)S(=O)(=O)c1cccc(NC(=O)C2Cc3ccccc3CN2C(=O)c2ccco2)c1 (configuration not stated)	0%	56µM*	·	-22%	4%
Cc1ccc2[nH]c(=O)c(C(c3nnnn3CC3CCCO3)N3CCOCC3)cc2c1 (configuration not stated)	-8%	4%	22µM*	3%	19%
O=C(Nc1ccc(-c2cn3c(n2)SCC3)cc1)c1ccc2ccccc2n1	-7%	15%[57.1 µM]	22µM*	2%	6%[57.1 µM]
Cc1cccn2c(=O)c3cc(C#N)c(=O)n(-c4nnc(SCc5ccccc5F)s4)c3nc12	2%	23%	4%	-2%	46%
O=C(CCC(=O)CCN1CCCCC1)CCN1CCCCC1	-4%	1.8µM*	-1%	-4%	8%[57.1 µM]
CC1(C)NC(=O)N(CC(O)CNC23CC4CC(CC(C4)C2)C3)C1=O (configuration not stated)	-5%	3%[57.1 µM]	28µM*	-7%	-7%
Cn1nnnc1SCCCNCc1cc(Br)ccc1OCc1ccccc1F	-15%	32%	4%	26%	3%
Cc1cccc(CN2CCN(CC(=O)Nc3c(C)cccc3C)S2(=O)=O)c1	-18%	24%	-1%	16%	5%
CC(=O)N1CCc2cc(S(=O)(=O)CCC(=O)NCc3ccc(C)o3)ccc21	-7%	50µM*	·	1%	8%
COc1ccc(C2=NN(C(=O)c3ccccc3)C(c3cccc([N+](=O)[O-])c3)C2)cc1 (configuration not stated)	-18%	19%	0%	-1%	-7%
Cc1c(C#N)c2ncnc(-c3ccccc3)c2n1-c1ccccc1	1%	6%	35µM*	-9%	9%
Cc1ccc(-c2oc3ncnc(N)c3c2-c2ccc(C)cc2)cc1	1%	29%[57.1 µM]	28µM*	-21%	29%[57.1 µM]
CCCCCCC(=O)Nc1cc2c(C)cc(=O)oc2cc1C	10%	21%	-2%	0%	6%
CC1CCCN(C(=O)COC(=O)c2n[nH]c3ccccc23)C1 (configuration not stated)	?	6%	22µM*	-53%	21%
Cc1ccc(-c2nc(CS(=O)(=O)CC(=O)NC3CCCCCC3)c(C)o2)cc1	-6%	79µM*	·	-4%	7%
Cc1ccc(OCc2cc(=O)n3c4c(sc3n2)CCCC4)cc1C	-3%	-6%	-16%	-14%	-7%
O=[N+]([O-])c1ccc(-[n+]2ccc3ccccc3c2)c([N+](=O)[O-])c1	·	0.89µM*	0%	·	-7%
COc1ccccc1CNC(=O)CSc1ncc(S(=O)(=O)c2ccc(C)c(Cl)c2)c(=O)[nH]1	-7%	2%[57.1 µM]	-1%	1%	-4%[57.1 µM]
O=C(NCc1ccccc1Cl)C(=O)NCC(c1ccco1)S(=O)(=O)c1cccs1 (configuration not stated)	-9%	4%[57.1 µM]	2%	-1%	-1%[57.1 µM]
CCOC(=O)CC(=O)CSc1nc(-c2ccc3c(c2)OCO3)cc(C(F)(F)F)c1C#N	-10%	20%	20µM*	2%	9%
Cc1cc(C)c2ccccc2n1	·	7%	1%	·	5%
Cc1ccc(-c2nnc(SCCC(=O)Nc3ccccc3)n2C)cc1	·	15%	2%	·	-1%
O=C(CC1N=C2c3ccccc3N=C(SCc3cccc(Cl)c3)N2C1=O)NC1CCCCC1 (configuration not stated)	-1%	-1%[57.1 µM]	35µM*	2%	-3%[57.1 µM]
CCSc1ncc(Cl)c(C(=O)N2CCN(c3ccc(OC)cc3)CC2)n1	-7%	1%	-1%	-3%	-5%
Cc1ccc(C(=O)OCn2ncc(Cl)c(Cl)c2=O)cc1	?	13µM*	0%	?	1%
SMILES	Apoferritin bind	TrxR1 inh	ClpP mod	miR-21 reporter	TrxR1 substrate
Cc1cccc(OC(=O)CSc2nnc(-c3ccc4c(c3)OCO4)o2)c1C	-5%	9%	238%	0%	-5%
COc1ccc(-c2c(NC(C)=O)n(C)c3ccccc3c2=O)cc1	-4%	17%	25µM*	-2%	98%
COC(=O)c1ccccc1NC(=O)Cn1c(=O)n(-c2ccc(C)cc2)c(=O)c2ccccc21	-8%	19%	-23%	19%	9%
COc1ccc(CCNC(=O)Cn2cc(S(=O)(=O)Cc3ccccc3Cl)c3ccccc32)cc1OC	1%	?	0%	-2%	-16%
CCN(C(=O)c1oc2ccc(S(=O)(=O)N3CCCCCC3)cc2c1C)c1ccccc1	25%	21%[57.1 µM]	0%	?	1%[57.1 µM]
CCc1ccc(NC(=O)c2ccc3c(c2)nnn3CC)cc1	-10%	-1%[57.1 µM]	-3%	-52%	-6%[57.1 µM]
CCOC(=O)c1ccc2nc(C)c3c(c2c1)OC(C)C3 (configuration not stated)	5%	-10%	32µM*	-20%	67%
COC(=O)C1=C(C)NC(C)=C(C(=O)OC)C1c1ccc(OC(=O)c2ccco2)cc1	-6%	3%	18µM*	-9%	107%
Nc1ncnc2c1nc(Sc1ccc(Cl)cc1)n2[C@H]1OC2COP(=O)(O)O[C@H]2[C@@H]1O (some centres not stated)	·	7%	0%	·	3%
C/C=C(/C)C(=O)OC1c2c(ccc3ccc(=O)oc23)OC(C)(C)C1OC(C)=O (configuration not stated)	?	-16%	16µM*	1%	14%
CCOc1ccc(NC(=O)CCc2c(C)nc3cc(-c4ccccc4OC)nn3c2C)cc1	-22%	19%	4%	-18%	42%
COc1ccc(-c2nc(C#N)c(N3CC(C)OC(C)C3)o2)cc1OC (configuration not stated)	0%	53%	0.71µM*	-14%	133%
Cc1cc(C)cc(OC(=O)c2cc(-c3ccc4c(c3)OCCO4)on2)c1	?	16%	32µM*	-2%	5%
CC(/C=C/c1ccco1)=N\NC(=O)c1cc(C)[nH]n1	-9%	16µM*	3%	-8%	-4%
COc1ccc(C(=O)Nc2cccc(C(C)=O)c2)cc1OC	-7%	22%	-1%	-35%	10%[57.1 µM]
C=CCn1c(SCC(=O)NCc2ccco2)nnc1-c1ccc2ccccc2n1	4%	79µM*	-4%	7%	-7%

Assay outcomes: PubChem, National Center for Advancing Translational Sciences (NCATS)
